A selection: hits, their analogues and other compounds. The true share with any hit is near 4.7%.
TRHR ag – activates the human TRH receptor. TRHR cells, calcium flux fluo-8, FDSS agonist mode. activation, % at 2 µM. 0.18% of 360,000 active. P34981; further: 0% is about no effect
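TRHR-expressing cells, plated overnight in medium with 10% serum, were loaded with fluo-8 calcium dye at room temperature. After a 10 s baseline, library compound was pin-added and calcium release was recorded kinetically (ex 480/em 530) as agonist response.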
D1 antag – human D1 dopamine receptor antagonism | P21728 | HEK293 TREx D1 cells, calcium flux, dopamine EC80; stronger effect = lower value | activity change, negative = inhibition, % at 10 µM | 3.2% of 360,000 active | AID 504652; in the data active means activity change below about -30%; further: on the % scale 0 is the no-effect control and ±100 the full control effect
Target sequence (P21728 whole entry, looked up): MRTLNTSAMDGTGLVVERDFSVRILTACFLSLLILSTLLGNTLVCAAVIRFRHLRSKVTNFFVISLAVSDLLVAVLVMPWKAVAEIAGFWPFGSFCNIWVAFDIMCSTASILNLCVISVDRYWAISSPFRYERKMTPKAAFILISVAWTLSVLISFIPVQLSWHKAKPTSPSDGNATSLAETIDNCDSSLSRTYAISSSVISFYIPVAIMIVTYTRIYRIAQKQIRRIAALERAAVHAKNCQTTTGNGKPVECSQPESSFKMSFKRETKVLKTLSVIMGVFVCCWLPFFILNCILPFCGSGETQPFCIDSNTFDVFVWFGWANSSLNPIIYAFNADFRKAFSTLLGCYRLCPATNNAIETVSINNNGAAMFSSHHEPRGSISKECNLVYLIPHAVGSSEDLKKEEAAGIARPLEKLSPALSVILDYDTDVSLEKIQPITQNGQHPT
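After overnight tetracycline induction at 30 C, force-coupled D1 HEK293 cells took up a no-wash calcium dye at room temperature. Compounds were added and monitored 180 s, and the response to EC80 dopamine was then recorded.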
D1 agonist – activates the human D1 dopamine receptor. HEK293 T-REx D1 cells, calcium flux, agonist mode. activation, % at 2 µM. 1% of 360,000 active; further: 0% is about no effect
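Inducible HEK293 T-REx D1 cells, force-coupled to calcium signalling, were plated at 4000 cells/well with tetracycline and held overnight at 30 C. After no-wash calcium dye loading, compound-evoked calcium rise over 180 s flagged agonists.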
D1 potentiator – potentiators of human D1 dopamine receptor; P21728; HEK293 TREx D1 cells, calcium flux, dopamine EC20 potentiation; potentiation, % at 10 µM; 0.036% of 360,000 active; AID 504651; in the data active means potentiation above about 30%; further: 0% is about no effect
TRHR PAM – allosterically enhances the human TRH receptor | P34981 | TRHR cells, fluo-8 calcium fluorescence, EC20 TRH enhancement | enhancement, % at 2 µM | 0.66% of 360,000 active | AID 493056; in the data active means enhancement above about 30%; further: 0% is about no effect
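Enhancer read-out: after compound pinning and an initial kinetic agonist-mode read, an EC20 of TRH (10 nM final) was injected and fluo-8 calcium signal (Ex 480/Em 530) followed at 1 s/cycle for 100 cycles in TRHR-expressing cells.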
The depositor's hits bear a star; . = no result given. Unless noted, no stated cut-off is given here; in the data, active means activation above about 30%; inactive means the rest.

SMILES | TRHR ag | D1 antag | D1 agonist | D1 potentiator | TRHR PAM
COC(=O)c1ccc(CSc2nc(C)nc3c2c(=O)n(C)c(=O)n3C)o1 | 0 | -39* | 2 | -3 | 0
CN(C(=O)c1ccc(NC(=O)Cc2cccc(NC(=O)C3CCCN(C(=O)CCc4ccccc4)C3)c2)cc1)C1CCCC1 (stereo unspecified) | 1 | 6 | 4 | 2 | -1
CCOC(=O)C1CCN(CC(C)(C)NS(=O)(=O)c2ccc(C)cc2)CC1 | -1 | 0 | 6 | -8 | 27
CCOC(=O)c1cc2c(ccn2C)n1CC(=O)N(Cc1ccccc1)c1ccc(F)cc1 | 0 | -37* | 2 | 0 | 3
CCOc1ccc(/C=C2/SC(=S)N(C(C(=O)O)c3ccccc3)C2=O)cc1OCC (stereo unspecified) | -2 | 6 | 5 | -4 | -3
Cc1ccc(C(=O)Nc2cc(C(F)(F)F)ccc2-n2cncn2)o1 | -3 | 6 | 1 | -7 | 3
O=C(O)CCc1cc(I)c(Oc2ccc(O)c(I)c2)c(I)c1 | 2 | 0 | 85* | -9 | 13
CCCC(=O)OCc1cnc(C)c2oc(=O)c(C(=O)Nc3ccccc3)cc12 | 0 | 4 | 2 | -1 | 0
Cc1ncc(CN2CCCCC2C(=O)Nc2ccc(Oc3ccccc3)nc2)cn1 (stereo unspecified) | 0 | -1 | -1 | -1 | -2
O=C(c1ccc(Br)s1)N(Cc1cccnc1)c1nc2ccc(F)cc2s1 | 0 | . | 4 | 0 | 2
COCC(=O)O[C@]1(CCN(C)CCCc2nc3ccccc3[nH]2)CCc2cc(F)ccc2[C@@H]1C(C)C | 3 | -23 | 67* | -10 | -4
CC(C)COc1ccc(C(=O)CCN2CCCCC2)cc1 | 7 | -23 | 19 | -4 | -9
O=S(=O)(c1ccc(S(=O)(=O)N2CCC3(CC2)OCCO3)cc1)N1CCCC1 | 0 | -8 | 3 | -2 | 9
CCCc1cc(=O)[nH]c(Nc2ccc(OCC)cc2)n1 | 0 | -84* | 9 | 4 | -6
CCCN1C(=O)/C(=C/c2c(NCCCOC(C)C)nc3c(C)cccn3c2=O)SC1=S | 15 | -21 | 44* | 1 | 4
CCCCNC(=O)/C(C#N)=C/c1ccc(F)cc1F | 1 | -52* | 2 | -10 | 4
O=S(=O)(Nc1nc2ccccc2nc1Nc1ccc2c(c1)OCO2)c1ccccc1 | 2 | 6 | 6 | 4 | 14
O=C(Cn1cncn1)N/N=C/c1ccccc1Cl | 1 | -11 | 0 | -8 | 32*
CN(C)CCNC(=O)COc1ccc(C23CC4CC(CC(C4)C2)C3)cc1 | 1 | 7 | 33* | -3 | 2
CCSc1ncc(Cl)c(C(=O)Nc2ccccc2)n1 | -1 | -15 | 3 | -16 | 36*
Cc1cc(C)n(CCN(C)c2nc3nonc3nc2N2CCCCC2)n1 | 0 | 0 | 0 | -4 | 2
Cc1cccc(-c2nnc(SCCC(=O)O)o2)c1 | 0 | 5 | 0 | -2 | -1
COc1ccc(-c2nn(CCC(=O)O)cc2/C=C2\SC(N)=NC2=O)cc1OC | 0 | 0 | 1 | -4 | -3
Cc1ccccc1NC(=O)NCCCN1CCN(c2ccccc2F)CC1 | 0 | -82* | 9 | -5 | 5
O=C(/C=C/c1ccc(F)cc1)Nc1nc2ccccc2[nH]1 | -2 | -31* | 5 | -1 | -14
SMILES | TRHR ag | D1 antag | D1 agonist | D1 potentiator | TRHR PAM
COc1ccc(-c2nn3c(=O)cc(CN4CCN(C(=O)c5ccc(C(C)(C)C)cc5)CC4)nc3s2)cc1 | 0 | -8 | -1 | -1 | -12
CCCNC(=O)OCCC12CC3CC(CC(C3)C1)C2 | 6 | -6 | 33* | -3 | -2
COc1ccc(C[C@H]2c3cc(O)c(OC)cc3CC[N+]2(C)[O-])cc1O (stereo partly specified) | 0 | -83* | 5 | -7 | 6
Cc1ccc(S(=O)(=O)NCc2ccccc2)cc1 | -1 | -18 | 3 | 10 | -12
Cc1ccc(C)c(Nc2ccc3nonc3c2[N+](=O)[O-])c1 | -1 | -11 | 5 | -6 | 2
O=C(NCc1ccco1)c1ccc2c(c1)N(Cc1c(F)cccc1Cl)C(=O)c1ccccc1S2 | 1 | 3 | 3 | 4 | -12

Source: PubChem (National Center for Advancing Translational Sciences (NCATS))
